High-throughput results: PubChem BioAssay, National Center for Advancing Translational Sciences (NCATS)
This is one part of a sample in which hits are shown more often than they occur.
ALOX12 inh: inhibitors of human 12S-lipoxygenase ALOX12; P18054; purified 12hLO, xylenol orange hydroperoxide absorbance; Potency, µM (top dose mostly 108 µM), inactives show top-dose activity change, negative = inhibition, actives largely listed as inhibitors; actives 1.1% (n = 580,000); AID 1671190; also: potency is read from the fitted curve at half-maximal effect
Target sequence (P18054 whole entry, looked up): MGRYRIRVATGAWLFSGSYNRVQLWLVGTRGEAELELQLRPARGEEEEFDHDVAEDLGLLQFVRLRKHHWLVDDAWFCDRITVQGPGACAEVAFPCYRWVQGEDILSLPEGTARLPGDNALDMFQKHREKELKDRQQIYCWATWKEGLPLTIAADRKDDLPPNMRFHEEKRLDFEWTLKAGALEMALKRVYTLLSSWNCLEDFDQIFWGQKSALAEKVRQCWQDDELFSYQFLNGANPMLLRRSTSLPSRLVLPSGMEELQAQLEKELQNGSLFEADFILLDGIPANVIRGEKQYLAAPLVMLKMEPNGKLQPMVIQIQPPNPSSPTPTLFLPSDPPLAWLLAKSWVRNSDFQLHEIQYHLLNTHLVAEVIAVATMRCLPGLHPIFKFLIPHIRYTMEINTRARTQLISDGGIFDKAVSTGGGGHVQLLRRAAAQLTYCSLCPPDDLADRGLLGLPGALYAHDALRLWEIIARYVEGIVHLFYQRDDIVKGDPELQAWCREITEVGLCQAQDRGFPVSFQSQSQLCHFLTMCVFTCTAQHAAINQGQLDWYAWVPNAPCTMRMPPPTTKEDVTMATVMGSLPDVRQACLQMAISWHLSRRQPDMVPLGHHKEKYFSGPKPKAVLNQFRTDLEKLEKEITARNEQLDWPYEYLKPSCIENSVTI
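Purified human 12hLO at 150 nM in 25 mM Hepes, 0.01% Triton X-100, pH 7.0, preincubated 15 min at room temperature with compound. Reaction started with 40 uM arachidonic acid, 30 min at room temperature. Hydroperoxide measured by Fe-xylenol orange, 573/405 nm absorbance ratio.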
DT40 TDP1 no CPT: qHTS for Inhibitors of human tyrosyl-DNA phosphodiesterase 1 (TDP1): qHTS in cells in absence of CPT; DT40 Tdp1-/- hTDP1 cells, no CPT, ATP luminescence, 48 h; Potency, µM (series often up to 46.2 µM), for the others: top-dose activity change, negative = growth inhibition, usual class: inhibitors; actives 15% (n = 420,000); also: potency is read from the fitted curve at half-maximal effect; nearly all actives have a fitted effect of over 55% in size
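Growth kinetics read by CellTiter-Glo luminescence after ≥48 hr at 37 °C. Cells: DT40 Tdp1-/- stably carrying human TDP1, 400 per well, compound exposure in the absence of CPT (DMSO vehicle).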
TDP1 cell CPT: growth inhibition of DT40 Tdp1-/-;hTDP1 cells with camptothecin (screen for TDP1 inhibitors); chicken DT40 Tdp1-/-;hTDP1 cells + 20 nM CPT, ATP luminescence, 48 h; Potency, µM (series often up to 46.2 µM), inactives show at the highest dose activity change, negative = growth inhibition, hits mostly inhibitors; actives 12% (n = 420,000); also: potency is read from the fitted curve at half-maximal effect; nearly all actives have a fitted effect of over 55% in size
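Cell growth measured by CellTiter-Glo luminescence after a minimum 48 h, 37 C compound exposure with 20 nM CPT in Tdp1-knockout DT40 cells stably expressing hTDP1, seeded 400/well; qHTS titration format.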
IL1B secr inh: inflammasome signaling inhibition, IL-1 beta readout. THP-1 LPS/ATP IL-1B secretion, AlphaLISA, 16 h; active compounds read low. activity change, % at 57.5 µM. actives 4.7% (n = 360,000). AID 743279; in the data active = activity change below about -50%; inconclusive = mostly about -30% to -49%
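THP-1 cells pretreated 1 hr with compounds (up to 57.5 uM final), then stimulated with LPS (250 ng/mL final) plus ATP (1.25 mM final); secreted IL-1B measured by AlphaLISA after 16 hr, decreased signal indicating inhibition.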
HT1080-NT tox: kills 2HG-producing HT-1080-NT fibrosarcoma cells; Potency, µM (doses to about 46.1 µM), without a hit: top-dose activity, negative = less viability, usual class: cytotoxic; actives 1.6% (n = 360,000); HT-1080-NT fibrosarcoma viability, CellTiter-Glo ATP luminescence, 48 h;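 also: NT is the 2HG producing partner of a matched IDH1 knockdown line; potency is read from the fitted curve at half-maximal effect; 0% = DMSO-treated cells and -100% = media-only wells without cells; nearly all actives have a fitted effect of over 55% in size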
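A 48-hour cytotoxicity screen used HT-1080-NT cells plated 2 hours before compound delivery. ATP-based CellTiter-Glo luminescence measured viability, normalized to DMSO and no-cell controls.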
HT1080 IDH1KD tx: kills HT-1080 cells with IDH1 knockdown; HT-1080 IDH1 knockdown viability, ATP luminescence, 48 h; Potency, µM (series often up to 46.1 µM), inactives show at the highest dose activity, negative = toxicity, most hits filed as cytotoxic; actives 2% (n = 360,000);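 also: potency is read from the fitted curve at half-maximal effect; 0% = DMSO wells and -100% = cell-free medium wells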
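Using the IDH1-knockdown HT-1080 line run in the same batch and compound series as the NT line, viability after 48 h at 37 °C was determined by CellTiter-Glo luminescence and expressed as % activity.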
Active calls of the source: *; ? = inconclusive; nt = not tested or not shown; [ ] = another dose, or the depositor's remark. Unless noted, calls follow the shape of the dose curve; as a rule, active = well fitted curve in the direction sought with a large enough effect; inconclusive = small, poorly fitted or top-dose-only effect, or another doubt; inactive = no such curve, though single readings can be large; an effect the other way counts as inactive or inconclusive. Unless noted, % is scaled to controls: 0 for no effect and ±100 for the full control effect.

SMILES	ALOX12 inh	DT40 TDP1 no CPT	TDP1 cell CPT	IL1B secr inh	HT1080-NT tox	HT1080 IDH1KD tx
CCO[C@@H]1OC(C(=O)N2CCCCCCC2)=C[C@H](C2CCCCC2)[C@H]1CCCO	4.8%	?	13µM*	-26.1	6.5%	-6.9%
CCN(Cc1nc2cc(OC)c(OC)cc2c(=O)[nH]1)C(=O)c1cccc(F)c1	12.5%	nt	nt	nt	nt	nt
COC(=O)c1cn(C(=O)c2ccc3c(c2)OCO3)c2ccccc12	2.1%	16.4µM*	?	-18.6	-23.6%	-16.2%
O=C(O)C1CCCN(C(=O)NCc2ccccc2)C1 (stereo not drawn)	4.4%	-6.3%	-10.6%	-16.4	15.9%	8.0%
CNC(=O)C1(N2CCC[C@H]2C(=O)NCCOC)CCOCC1	10µM*	nt	nt	nt	nt	nt
COc1cc2nc(N3CCCN(C)CC3)nc(NC3CCN(C)CC3)c2cc1OC	nt	17.8µM*	12.6µM*	nt	-8.5%	-11.1%
CC(C)(C)c1ccc(C(=O)NC(Nc2ccc(Br)cc2)C(Cl)(Cl)Cl)cc1 (stereo not drawn)	28.2%	nt	nt	nt	nt	nt
O=c1[nH]c2ccccc2cc1-c1nnn(-c2ccc(F)cc2)n1	?	?	?	-2.0	-2.1%	-9.8%
COc1c(Cl)cc(C(=O)Oc2cccc(C)c2)cc1Cl	-4.8%	nt	nt	nt	nt	nt
CCN(c1cccc(C)c1)S(=O)(=O)c1cc2c3c(c1)CCN3C(=O)CC2	nt	14.6µM*	29.1µM*	18.5	-1.7%	-13.6%
CC1CCN(c2c([N+](=O)[O-])c(=O)oc3ccccc23)CC1	1.5%	23.1µM*	16.4µM*	-13.5	13.7%	17.9%
CC1(C)Cc2c(cnn2-c2ccccc2)C(=O)/C1=N\NC(=O)c1ccncc1	0.0%	?	18.4µM*	15.0	-8.6%	-6.9%
Cc1cccc2c1Sc1ccc(Cl)cc1CC2N1CCNCC1 (stereo not drawn)	nt	18.4µM*	16.4µM*	-98.5*	23.1µM*	?
O=C(NCc1ccco1)c1ccc(N2CCOCC2)c([N+](=O)[O-])c1	-0.4%	-0.4%	16.6%	0.0	-1.2%	15.8%
O=C(Nc1cccc(Cl)c1)N1CC2CCCN2c2ccccc21 (stereo not drawn)	-12.3%	?	?	nt	nt	nt
CC(CCc1ccccc1)NC(=O)c1ccc(NC(=O)c2ccccc2)cc1 (stereo not drawn)	-17.2%	10.3µM*	14.6µM*	3.5	16.4µM*	12.2%
CCNC(=S)Nc1ccc2cn[nH]c2c1	0.6%	-6.5%	20.0%	-8.0	23.9%	21.4%
COc1ccc(NC(=O)CN(c2ccc(OC)c(Cl)c2)S(=O)(=O)c2ccccc2)c(OC)c1	0.0%	23.1µM*	?	38.9	-12.9%	-3.7%
CCN(CC)C(=O)c1ccc2oc(CN3CCN(C(=O)Nc4cccc(Cl)c4C)CC3)nc2c1	0.0%	nt	nt	nt	nt	nt
CNC(=S)N(CCc1ccc(OC)c(OC)c1)C1CC(=O)N(c2ccccc2)C1=O (stereo not drawn)	nt	25.9µM*	?	nt	-8.2%	?
C=CCOC(=O)C1=C[C@H](c2csc3ccccc23)C[C@H](OCc2ccc(CO)cc2)O1	-27.6%	20.6µM*	?	-0.1	-9.9%	-3.0%
Cc1ccc(S(=O)(=O)N2CCN(c3ccc(C(=O)N4CCOCC4)cc3[N+](=O)[O-])CC2)cc1	-5.1%	11.6µM*	18.4µM*	-3.9	-10.8%	-6.7%
O=C(NCc1ccccc1)N1CCN(c2ccc(F)cc2)CC1	45.7%	14.6µM*	18.4µM*	-6.0	22.9%	21.2%
CCOc1cccc(C2CC(=O)Nc3cc(OC)c(OC)cc32)c1 (stereo not drawn)	-23.2%	?	?	9.2	-5.9%	-2.3%
CCOC(=O)c1nc(N)c(C(=O)OCC)[nH]1	0.0%	29.1µM*	?	2.4	22.3%	15.3%
CCNC(=S)NNC(=O)C(C)C	0.3%	nt	nt	nt	nt	nt
Cc1cc(C)nc(/N=C2\NC(=O)CN2c2cc(Cl)cc(Cl)c2)n1	5.3%	nt	nt	nt	nt	nt
CCC(=O)c1cn(CC(=O)Nc2ccccc2F)c2ccccc12	0.0%	-16.4%	-1.0%	6.5	1.3%	-3.5%
